Experimental data as given in PubChem BioAssay (NCATS).
Records with an inconclusive call do not appear. Active and inactive are the calls of the source. Unless noted, calls come from the whole dose curve; as a rule, active = well fitted curve in either direction with a large enough effect (not every such curve was filed as active); inconclusive = small, poorly fitted or top-dose-only effect, or another doubt; inactive = flat fitted curve, though single readings scatter.

Assays:
[1] = AP1 Signaling Pathway (AID 357);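 note: ME-180 reporter cells stimulated with EGF at its EC50 level; % is set by controls: 0 for no effect and ±100 for the full control effect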
In short: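 Cells are seeded overnight, exposed to compound titrations and an EC50 level of EGF for 5 hours at 37 °C, then loaded with CCF4 dye for 2.5 hours. Beta-lactamase activity under the AP-1 element is read as a blue/green ratio.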

[2] = NFAT Signaling Pathway (AID 444); details: Jurkat NFAT-bla M1, carbachol, beta-lactamase ratio, 5 h;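 note: carbachol stimulus at about its EC50 of 1 µM final; % is set by controls: 0 for no effect and ±100 for the full control effect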
In short: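 Jurkat cells carrying an NFAT-driven β-lactamase reporter and co-transfected muscarinic M1 receptor were treated with compound plus carbachol (1 uM final, an EC50 level) for 5 h at 37 °C. CCF4 loading followed for 1 h at RT; 460/530 nm ratio gave %activity.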

[3] = Stat Signaling Pathway (AID 446);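 note: ME-180 cervical cancer cells given 40 pM IL-6 alongside compound; SIE-controlled beta-lactamase reporter measured as 460/530 nm FRET emission ratio; % is set by controls: 0 for no effect and ±100 for the full control effect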
In short: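 FRET read-out (405 nm excitation, 460/530 nm emission) of a beta-lactamase reporter under a STAT-inducible element in ME-180 cervical carcinoma cells. Cells with compound receive 40 pM IL-6 for 5 h. Values are normalised to AC90 stimulation and AC90 JAK-inhibitor controls.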

[4] = target: Glucocorticoid receptor (Homo sapiens) (UniProt P04150); assay: GR-GFP Redistribution (AID 450;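 active = compounds whose dose series gives a full or clear partial fitted curve of increased nuclear translocation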; note: potency is the fitted concentration of half-maximal effect); details: U2OS GR-GFP nuclear translocation, laser cytometry, 2 h
Sequence of Glucocorticoid receptor (Homo sapiens) (P04150 whole entry, looked up, the tested form may be a part): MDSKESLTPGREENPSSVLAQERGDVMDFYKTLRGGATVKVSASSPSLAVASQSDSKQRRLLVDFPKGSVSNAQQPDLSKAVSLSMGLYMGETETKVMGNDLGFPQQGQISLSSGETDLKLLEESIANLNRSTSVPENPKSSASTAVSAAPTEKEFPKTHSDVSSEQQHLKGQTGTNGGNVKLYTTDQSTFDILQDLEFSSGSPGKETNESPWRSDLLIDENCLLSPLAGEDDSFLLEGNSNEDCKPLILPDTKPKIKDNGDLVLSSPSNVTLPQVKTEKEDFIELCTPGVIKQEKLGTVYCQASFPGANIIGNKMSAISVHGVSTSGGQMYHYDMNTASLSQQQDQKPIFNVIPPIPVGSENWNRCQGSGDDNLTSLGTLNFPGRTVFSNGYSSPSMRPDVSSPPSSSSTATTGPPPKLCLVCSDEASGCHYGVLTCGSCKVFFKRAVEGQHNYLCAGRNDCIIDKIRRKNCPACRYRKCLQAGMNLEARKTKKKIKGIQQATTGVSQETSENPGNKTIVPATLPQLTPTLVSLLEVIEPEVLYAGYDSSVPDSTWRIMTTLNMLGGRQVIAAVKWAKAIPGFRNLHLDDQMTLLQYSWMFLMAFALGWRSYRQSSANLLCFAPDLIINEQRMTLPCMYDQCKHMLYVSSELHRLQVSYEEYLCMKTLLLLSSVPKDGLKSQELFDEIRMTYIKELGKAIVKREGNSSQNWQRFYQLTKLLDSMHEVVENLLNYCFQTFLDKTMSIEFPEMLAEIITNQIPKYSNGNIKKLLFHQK

[5] = target: Glucocorticoid receptor (Homo sapiens) (UniProt P04150); assay: GR-EFC Redistribution (AID 451; calls by dose curve; note: potency is the fitted concentration of half-maximal effect); details: CHO-K1 GR-EFC translocation, beta-gal luminescence, 2 h
In short: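 CHO-K1 cells stably expressing nuclear-localized β-gal enzyme acceptor and GR fused C-terminally to the enzyme donor fragment; ligand-driven nuclear translocation restores β-gal by complementation. Compounds titrated up to 46 uM final, 2 h at 37 °C; luminescence read.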

[6] = target: Mitogen-activated protein kinase 10 (Mus musculus) (UniProt Q61831); assay: JNK3 AlphaScreen Assay (AID 530);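 note: kinase came from lysate of stimulated human HepG2 cells; signal reports phosphorylation of biotinylated GST-cJun 1-79 at Ser73 with 10 µM ATP; % is set by controls: 0 for no effect and ±100 for the full control effect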
In short: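 Biotinylated GST-cJun(1-79) served as substrate for JNK3 in HepG2 lysates stimulated with IL-1beta and TNF-alpha. ATP was 10 uM final, pH 7.6. Ser73 phosphorylation was quantified by AlphaScreen (680 nm excitation).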

[7] = target: 3',5'-cyclic-AMP phosphodiesterase 4B (Homo sapiens) (UniProt Q07343); assay: qHTS Assay for Inhibitors of PDE-IV (AID 607; active = well fitted activation curve with a large enough effect in the main read-out, with a control signal flat, not every such curve was filed as active; note: % of control where 0% means no effect)
Sequence of 3',5'-cyclic-AMP phosphodiesterase 4B (Homo sapiens) (Q07343 whole entry, looked up): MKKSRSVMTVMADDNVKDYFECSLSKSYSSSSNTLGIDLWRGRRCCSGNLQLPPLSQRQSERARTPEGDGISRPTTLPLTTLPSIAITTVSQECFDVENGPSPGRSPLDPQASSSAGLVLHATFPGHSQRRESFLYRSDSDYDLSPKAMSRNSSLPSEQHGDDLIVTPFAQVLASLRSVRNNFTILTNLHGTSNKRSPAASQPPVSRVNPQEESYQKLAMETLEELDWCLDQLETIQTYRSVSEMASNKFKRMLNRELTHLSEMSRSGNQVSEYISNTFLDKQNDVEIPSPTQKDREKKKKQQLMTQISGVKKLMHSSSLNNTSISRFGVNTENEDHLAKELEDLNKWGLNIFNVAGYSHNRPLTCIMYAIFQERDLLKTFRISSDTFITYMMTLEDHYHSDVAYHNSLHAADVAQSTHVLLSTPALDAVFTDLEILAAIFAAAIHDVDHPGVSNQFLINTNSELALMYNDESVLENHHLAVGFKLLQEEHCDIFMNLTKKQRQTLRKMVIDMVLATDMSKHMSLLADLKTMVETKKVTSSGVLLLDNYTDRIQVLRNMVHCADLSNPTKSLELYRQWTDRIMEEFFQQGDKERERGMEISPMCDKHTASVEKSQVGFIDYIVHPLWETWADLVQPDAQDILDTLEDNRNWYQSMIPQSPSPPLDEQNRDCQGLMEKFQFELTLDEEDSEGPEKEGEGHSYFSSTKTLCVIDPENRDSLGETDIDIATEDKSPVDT
In short: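 Cell-based read-out of cAMP via a modified cyclic nucleotide-gated channel and membrane potential dye (535/590 nm) in HEK293 cells expressing PDE4 endogenously. Compounds tested up to 22.9 uM final; 100 uM RO 20-1724 reference.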

[8] = Cell Viability - BJ (AID 421; calls by dose curve;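 note: potency is the fitted concentration of half-maximal effect; cells exposed to compound for 40 hours at 37 °C before readout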); details: BJ fibroblast viability, qHTS
In short: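 Cytotoxicity as drop in intracellular ATP (CellTiter-Glo, 20 min RT) after 40 hr compound exposure of BJ fibroblasts at 37 °C. Titrations scaled between DMSO and 100 uM tamoxifen, Hill-fitted for AC50.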

[9] = Cell Viability - Hek293 (AID 427;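 active = compounds whose dose-response curve shows a full or clear partial loss of cell viability, called from curve shape rather than a numeric limit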;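 note: potency is the fitted concentration of half-maximal effect; cells exposed to compound for 40 hours at 37 °C before reading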); details: qHTS
In short: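 Luminescent ATP content (CellTiter-Glo, 20 min at room temperature) was measured after a 40 hr, 37 °C compound exposure of HEK293 cells. AC50 values came from Hill-equation fits of qHTS concentration-response data normalized to DMSO and 100 uM tamoxifen.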

[10] = Cell Viability - HepG2 (AID 433; calls by dose curve;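 note: potency is the fitted concentration of half-maximal effect; potency for ATP loss meaning cytotoxicity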); details: qHTS
In short: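 ATP luminescence (CellTiter-Glo) after 40 h compound exposure, 37 °C, HepG2, 1500 cells/well, complete medium. Normalized: DMSO = basal, 100 uM tamoxifen = 100% inhibition. AC50 via standard Hill equation.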

[11] = Cell Viability - MRC5 (AID 434; calls by dose curve;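 note: potency is the fitted concentration of half-maximal effect; cells exposed to compound for 40 hours at 37 °C; potency reflects cytotoxicity seen as loss of intracellular ATP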); details: MRC5 lung fibroblast viability, qHTS
In short: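 Decrease in intracellular ATP, quantified by luciferase light output, reflects compound toxicity toward MRC5 cells exposed for 40 hr in complete culture medium. Concentration-response curves, scaled between DMSO and 100 uM tamoxifen, gave AC50 values.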

[12] = Cell Viability - SK-N-SH (AID 435; calls by dose curve; note: potency is the fitted concentration of half-maximal effect); details: SK-N-SH neuroblastoma cell viability qHTS
In short: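 CellTiter-Glo ATP luminescence, 20 min RT read; cells pre-plated 5 hr, compound 40 hr at 37 °C, 1500 cells/well, complete medium. Normalized DMSO = 0, 100 uM tamoxifen = 100% inhibition; Hill-fit AC50.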

[13] = Cell Viability - N2a (AID 540; active = well fitted curve in the direction sought with a large enough effect; an effect the other way counts as inactive or inconclusive;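 note: plate controls were DMSO alone for no effect and tamoxifen control for full effect; nearly all actives have a fitted effect of over 45% in size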)
In short: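 In this qHTS cytotoxicity screen, ATP-dependent luciferase luminescence reports viable N2a cells after a 40 hr compound exposure in complete culture medium. Potencies are AC50 values from standard Hill equation fits.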

[14] = Cell Viability - NIH 3T3 (AID 541; active = well fitted curve in the direction sought with a large enough effect; an effect the other way counts as inactive or inconclusive;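 note: plate controls were DMSO alone for no effect and tamoxifen positive control for full effect; nearly all actives have a fitted effect of over 25% in size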); details: NIH 3T3 cell viability, qHTS; at 92.2 µM (top of the series)
In short: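 In this cytotoxicity screen, acute toxicity is scored as an ATP drop measured by CellTiter-Glo in NIH 3T3 fibroblasts following a 40 hr, 37 °C incubation with compound.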

[15] = Cell Viability - HUV-EC-C (AID 542; active = well fitted curve in the direction sought with a large enough effect; an effect the other way counts as inactive or inconclusive; note: % is set by controls: 0 for no effect and ±100 for the full control effect; nearly all actives have a fitted effect of over 35% in size)
In short: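 Concentration-dependent ATP loss in HUV-EC-C cells is the measure. Exposure lasts 40 hr at 37 °C; luminescence follows CellTiter-Glo addition, and Hill fits give AC50.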

[16] = Cell Viability - H-4-II-E (AID 543; active = well fitted curve in the direction sought with a large enough effect; an effect the other way counts as inactive or inconclusive; note: % is set by controls: 0 for no effect and ±100 for the full control effect; nearly all actives have a fitted effect of over 35% in size)
In short: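 AC50 from Hill-modelled qHTS concentration-response curves. H-4-II-E rat hepatoma cells in complete medium, 40 hr exposure at 37 °C, viability by CellTiter-Glo ATP luminescence.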

[17] = Cell Viability - SH-SY5Y (AID 544; active = well fitted curve in the direction sought with a large enough effect; an effect the other way counts as inactive or inconclusive;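 note: 0% = DMSO alone and -100% = 100 µM tamoxifen; nearly all actives have a fitted effect of over 55% in size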)
In short: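 Quantitative HTS in SH-SY5Y neuroblastoma cells, 40 hr treatment at 37 °C, ATP content by luciferase luminescence; AC50 from Hill fits.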

[18] = Cell Viability - Mesenchymal (AID 546; active = well fitted curve in the direction sought with a large enough effect; an effect the other way counts as inactive or inconclusive;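 note: cells exposed to compound for 40 hours before reading; 0% = DMSO only and -100% = 100 µM tamoxifen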)
In short: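 In this qHTS cytotoxicity format, glomerulus-derived human mesenchymal kidney cells received compound for 40 hr, then luciferase-based ATP quantitation. Concentration-response data were fitted with the Hill equation.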

[19] = Cellular Toxicity (caspase-3) HepG2 (AID 654; active = well fitted curve in the direction sought with a large enough effect; an effect the other way counts as inactive or inconclusive;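 note: cells exposed to compound for 16 hours before reading; 0% = DMSO alone and 100% = caspase signal from 100 µM tamoxifen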)
In short: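 Concentration-response AC50 values reflect caspase-3/7 induction in HepG2 cells after 16 hours of compound exposure, quantified by luminescence from liberated aminoluciferin and referenced to 100 uM tamoxifen as full stimulation.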

COc1ccc2c(c1)C13CCCC[C@@H]1C(C2)N(C)CC3 (stereo partly drawn)
inactive: outcome [1] | activity change, negative = inhibition ([2]; at 17.2 µM (top of the series)) -1.88% | outcome [3] | Potency [4] > 20.6 µM | Potency [5] > 20.6 µM | outcome [6] | outcome [7]

CC(C)c1cccc(C(C)C)c1O
inactive: outcome [1] | Potency [8] > 92 µM | Potency [9] > 92 µM | Potency [10] > 92 µM | Potency [11] > 92 µM | Potency [12] > 92 µM | activity change, negative = inhibition ([2]; at 17.2 µM (top of the series)) -3.69% | activity change, negative = inhibition ([2]; at 38 µM (top of the series)) 7.25% | outcome [3] | outcome [6] | outcome [13] | activity change, negative = cytotoxicity [14] 4.32% | Potency [15] | Potency [16] | Potency [17] | outcome [18] | outcome [7] | outcome [19]

[N-]=[N+]=CC(=O)OC[C@H](N)C(=O)O
inactive: outcome [1] | activity change, negative = inhibition ([2]; at 17.2 µM (top of the series)) -1.72% | outcome [3]
